Assay results taken from ChEMBL document CHEMBL3988442, “University of Dundee, Small-Polar-MMV Screening Library” (2021).

biological target: T1, Aspartate--tRNA(Asp/Asn) ligase (Mycobacterium tuberculosis (strain ATCC 25618 / H37Rv)) (UniProt P9WFW3); assay: Assay for Asp RNA synthetase-1 from Mycobacterium tuberculosis; assay type: functional; design: scale not given: direction of the effect not stated beside the values; conditions: 30 µM; further: in the data most compounds retested in dose-response had high values
T1 sequence (whole entry): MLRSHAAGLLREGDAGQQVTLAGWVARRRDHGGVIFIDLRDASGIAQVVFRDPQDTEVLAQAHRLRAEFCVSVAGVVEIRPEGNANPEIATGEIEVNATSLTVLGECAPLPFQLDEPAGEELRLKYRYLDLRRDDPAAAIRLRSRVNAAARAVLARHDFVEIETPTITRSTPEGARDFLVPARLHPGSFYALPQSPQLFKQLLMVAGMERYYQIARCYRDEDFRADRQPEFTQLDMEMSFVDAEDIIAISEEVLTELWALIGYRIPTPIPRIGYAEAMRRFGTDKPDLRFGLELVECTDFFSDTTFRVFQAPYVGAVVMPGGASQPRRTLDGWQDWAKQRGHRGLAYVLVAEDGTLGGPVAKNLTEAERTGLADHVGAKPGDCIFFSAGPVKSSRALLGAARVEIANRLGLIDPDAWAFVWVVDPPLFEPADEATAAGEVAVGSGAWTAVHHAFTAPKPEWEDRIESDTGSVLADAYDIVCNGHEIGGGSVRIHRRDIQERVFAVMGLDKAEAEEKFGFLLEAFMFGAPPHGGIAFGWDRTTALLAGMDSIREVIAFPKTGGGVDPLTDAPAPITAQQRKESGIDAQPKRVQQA

How did the Percent Effect turn out when `Cc1nn(C)c(C)c1NC(=O)CN1CCc2c(nc(C(C)C)n2C)C1` was run?
Its Percent Effect is -0.413%.

How did the Percent Effect turn out when `CCC1(CC)Cc2ccccc2-c2nc(NCCO)[nH]c(=O)c21` was run?
Its Percent Effect is 6.5%.

With `CC1(C(=O)N2CCOCC2)CN(Cc2ccccc2F)CCO1` (stereo not given) as the compound, how does the Percent Effect read?
The Percent Effect was -0.309%.

Which Percent Effect does the source give for `O=C1NCC2(CCCN(Cc3ccc(Cl)s3)C2)Oc2ccccc21` (stereo not given) here?
The Percent Effect was -6.49%.

Which Percent Effect does the source give for `Cc1cnn(CC(C)NCc2ccc(OCc3ccncc3)cc2)c1` (stereo not given) here?
The Percent Effect was -0.0437%.

For `Cc1nc(C)n(CC2CCCN(CCC(=O)N3CCCCC3)C2)n1` (stereo not given), which Percent Effect is on record?
The Percent Effect was -1.61%.

`COc1cccc(-c2nc(C)c(C(=O)N[C@@H](C)C(=O)O)s2)c1` was tested. Which Percent Effect did it give?
Its Percent Effect is -1.66%.

Which Percent Effect does the source give for `NC(=O)CCN1CCC(C(=O)c2cc(F)ccc2F)CC1` here?
The Percent Effect was 0.12%.

Which Percent Effect does the source give for `COc1ncccc1C(=O)NCC1Cc2ccccc2O1` (stereo not given) here?
The Percent Effect was 6.18%.

Which Percent Effect does the source give for `CC(=O)N1CCCN(C(=O)c2csc(-c3ccc(C)cc3C)n2)CC1` here?
Its Percent Effect is -7.84%.

With `Cc1nc(CO[C@@H]2CN(Cc3cnn(C)c3)[C@@H]3COC[C@@H]32)cs1` as the compound, how does the Percent Effect read?
Its Percent Effect is -6.31%.

With `COCCCC1(CO)CCCN(CCS(C)(=O)=O)C1` (stereo not given) as the compound, how does the Percent Effect read?
The Percent Effect was 4.17%.

Which Percent Effect does the source give for `Cn1nc(C#N)c2c1CN(C(=O)c1cccnc1)CCC2` here?
Its Percent Effect is 7.3%.

For `CN(C)CCN1CCC2(CC1)CN(c1cccnc1)C(=O)CO2`, which Percent Effect is on record?
Its Percent Effect is 4.6%.

Which Percent Effect does the source give for `CC(=O)c1cccc(OCCCC(=O)N(C)Cc2ccccn2)c1` here?
The Percent Effect was -1.04%.

Which Percent Effect does the source give for `CN(Cc1noc(C2CC2)n1)C1CCN(Cc2ccncc2)C1` (stereo not given) here?
Its Percent Effect is -0.189%.

`COc1ccc(CN(C)Cc2nc3c(cnn3C)c(=O)[nH]2)cc1OC` was tested. Which Percent Effect did it give?
Its Percent Effect is -3.27%.

How did the Percent Effect turn out when `CC(C)(C)c1n[nH]c(C2CN(C(=O)c3cc(C4CC4)on3)CCO2)n1` (stereo not given) was run?
Its Percent Effect is -2.16%.

With `O=C(O)c1ccc(S(=O)(=O)Nc2ccc(Cl)c(F)c2)c(F)c1` as the compound, how does the Percent Effect read?
The Percent Effect was -0.533%.

With `COc1cccc(C)c1C(=O)N1C[C@@H](CN(C)C)[C@@H](CO)C1` as the compound, how does the Percent Effect read?
Its Percent Effect is 0.951%.

How did the Percent Effect turn out when `Cc1ccoc1C(=O)N1CC[C@H]2OCC[C@@]2(COCc2ccncc2)C1` was run?
Its Percent Effect is 3.13%.

With `Cn1cc(N2CC3(COCCN(Cc4ccsc4)C3)OCC2=O)cn1` (stereo not given) as the compound, how does the Percent Effect read?
The Percent Effect was 13.7%.

`CCCc1n[nH]c(C2CN(CCCS(C)(=O)=O)CCO2)n1` (stereo not given) was tested. Which Percent Effect did it give?
The Percent Effect was -3.39%.

With `CC(C)CC(=O)N1CCc2nc(N3CCOCC3)nc(NC(C)C)c2C1` as the compound, how does the Percent Effect read?
The Percent Effect was -3.63%.

Which Percent Effect does the source give for `COc1cc(C(=O)N2CCCS2(=O)=O)ccc1C` here?
The Percent Effect was -7.63%.

With `CN(C)Cc1cnc2n1CCN(Cc1ccsc1)CC2` as the compound, how does the Percent Effect read?
Its Percent Effect is -5.79%.

`CN(Cc1cn2ccccc2n1)C1CCCN(c2cccnn2)C1` (stereo not given) was tested. Which Percent Effect did it give?
Its Percent Effect is 3.45%.

For `O=C(COc1ccc2c(c1)CCC2)N1CCOCC1c1ncon1` (stereo not given), which Percent Effect is on record?
The Percent Effect was -4.77%.

With `Cc1nn(C)c(C)c1C1CCCN1C(=O)c1cnc2n[nH]c(C)c2c1` (stereo not given) as the compound, how does the Percent Effect read?
Its Percent Effect is -5.16%.

How did the Percent Effect turn out when `O=C(c1cnco1)N1CCCC(Cc2cccc3ncccc23)C1` (stereo not given) was run?
The Percent Effect was 3.23%.

How did the Percent Effect turn out when `Cc1csc(C2CCCN(C(=O)c3cnc[nH]3)C2)n1` (stereo not given) was run?
Its Percent Effect is 5.76%.

`CC(C)CNC(=O)c1ccc2nnc(C3CCN(S(C)(=O)=O)C3)n2c1` (stereo not given) was tested. Which Percent Effect did it give?
Its Percent Effect is 3.22%.

How did the Percent Effect turn out when `NCc1cnn(-c2ccccc2C(=O)NCc2ccncc2)c1` was run?
Its Percent Effect is -3.11%.

How did the Percent Effect turn out when `CNc1nc(CNC(=O)Nc2cccc(-c3nnco3)c2)cs1` was run?
Its Percent Effect is 2.65%.

With `O=C1COC2(CCN(Cc3ccoc3)CC2)CN1c1ccsc1` as the compound, how does the Percent Effect read?
The Percent Effect was 4.25%.

With `Cc1ccccc1N1CC2(CCN(S(=O)(=O)C3CC3)C2)CC1=O` (stereo not given) as the compound, how does the Percent Effect read?
Its Percent Effect is -1.07%.

`CC(C)c1cc(NC(=O)c2ccc(NC3CC3)nc2)[nH]n1` was tested. Which Percent Effect did it give?
Its Percent Effect is -1.67%.

With `Cc1cc(C(=O)O)cc(S(=O)(=O)Nc2ccc3c(c2)OCO3)c1C` as the compound, how does the Percent Effect read?
The Percent Effect was 11.6%.

For `O=C1CN(Cc2nnc(-c3ccc(Br)o3)o2)CCN1`, which Percent Effect is on record?
Its Percent Effect is -1.11%.

`COCCOc1ccccc1CNCc1c(C)nn(C)c1N(C)C` was tested. Which Percent Effect did it give?
The Percent Effect was 2.62%.

biological target: Shiga toxin 2 (Escherichia coli O157:H7) (UniProt P09385+P09386); assay: E. coli 0.157:H7 Shiga Toxin SOP - stx2 screening assay; assay type: functional; design: scale not given: direction of the effect not stated beside the values; conditions: 30 µM

`Cc1nn(C)c(C)c1NC(=O)CN1CCc2c(nc(C(C)C)n2C)C1` was tested. Which Percent Effect did it give?
The Percent Effect was 5.73%.

Which Percent Effect does the source give for `CCC1(CC)Cc2ccccc2-c2nc(NCCO)[nH]c(=O)c21` here?
Its Percent Effect is 17.7%.

How did the Percent Effect turn out when `CC1(C(=O)N2CCOCC2)CN(Cc2ccccc2F)CCO1` (stereo not given) was run?
The Percent Effect was 1.31%.

For `O=C1NCC2(CCCN(Cc3ccc(Cl)s3)C2)Oc2ccccc21` (stereo not given), which Percent Effect is on record?
Its Percent Effect is -53.7%.

With `Cc1cnn(CC(C)NCc2ccc(OCc3ccncc3)cc2)c1` (stereo not given) as the compound, how does the Percent Effect read?
Its Percent Effect is -25.9%.

How did the Percent Effect turn out when `Cc1nc(C)n(CC2CCCN(CCC(=O)N3CCCCC3)C2)n1` (stereo not given) was run?
Its Percent Effect is 13.6%.

How did the Percent Effect turn out when `COc1cccc(-c2nc(C)c(C(=O)N[C@@H](C)C(=O)O)s2)c1` was run?
The Percent Effect was -52%.

`NC(=O)CCN1CCC(C(=O)c2cc(F)ccc2F)CC1` was tested. Which Percent Effect did it give?
The Percent Effect was -0.638%.

For `COc1ncccc1C(=O)NCC1Cc2ccccc2O1` (stereo not given), which Percent Effect is on record?
The Percent Effect was 5.65%.

`CC(=O)N1CCCN(C(=O)c2csc(-c3ccc(C)cc3C)n2)CC1` was tested. Which Percent Effect did it give?
Its Percent Effect is -0.511%.

How did the Percent Effect turn out when `Cc1nc(CO[C@@H]2CN(Cc3cnn(C)c3)[C@@H]3COC[C@@H]32)cs1` was run?
The Percent Effect was -3.46%.

`COCCCC1(CO)CCCN(CCS(C)(=O)=O)C1` (stereo not given) was tested. Which Percent Effect did it give?
The Percent Effect was 0.747%.

How did the Percent Effect turn out when `Cn1nc(C#N)c2c1CN(C(=O)c1cccnc1)CCC2` was run?
Its Percent Effect is -7.73%.

With `CN(C)CCN1CCC2(CC1)CN(c1cccnc1)C(=O)CO2` as the compound, how does the Percent Effect read?
Its Percent Effect is -5.11%.

Which Percent Effect does the source give for `CC(=O)c1cccc(OCCCC(=O)N(C)Cc2ccccn2)c1` here?
Its Percent Effect is -20%.

`CN(Cc1noc(C2CC2)n1)C1CCN(Cc2ccncc2)C1` (stereo not given) was tested. Which Percent Effect did it give?
Its Percent Effect is -32.1%.

`COc1ccc(CN(C)Cc2nc3c(cnn3C)c(=O)[nH]2)cc1OC` was tested. Which Percent Effect did it give?
Its Percent Effect is -8.89%.

With `CC(C)(C)c1n[nH]c(C2CN(C(=O)c3cc(C4CC4)on3)CCO2)n1` (stereo not given) as the compound, how does the Percent Effect read?
The Percent Effect was -1.24%.

How did the Percent Effect turn out when `O=C(O)c1ccc(S(=O)(=O)Nc2ccc(Cl)c(F)c2)c(F)c1` was run?
Its Percent Effect is -14.1%.

How did the Percent Effect turn out when `COc1cccc(C)c1C(=O)N1C[C@@H](CN(C)C)[C@@H](CO)C1` was run?
Its Percent Effect is -14.7%.

`Cc1ccoc1C(=O)N1CC[C@H]2OCC[C@@]2(COCc2ccncc2)C1` was tested. Which Percent Effect did it give?
The Percent Effect was -14.8%.

For `Cn1cc(N2CC3(COCCN(Cc4ccsc4)C3)OCC2=O)cn1` (stereo not given), which Percent Effect is on record?
The Percent Effect was -3.88%.

How did the Percent Effect turn out when `CCCc1n[nH]c(C2CN(CCCS(C)(=O)=O)CCO2)n1` (stereo not given) was run?
The Percent Effect was -21.5%.

With `CC(C)CC(=O)N1CCc2nc(N3CCOCC3)nc(NC(C)C)c2C1` as the compound, how does the Percent Effect read?
The Percent Effect was 6.88%.

For `COc1cc(C(=O)N2CCCS2(=O)=O)ccc1C`, which Percent Effect is on record?
Its Percent Effect is -10.8%.

How did the Percent Effect turn out when `CN(C)Cc1cnc2n1CCN(Cc1ccsc1)CC2` was run?
Its Percent Effect is -3.72%.

For `CN(Cc1cn2ccccc2n1)C1CCCN(c2cccnn2)C1` (stereo not given), which Percent Effect is on record?
The Percent Effect was -72.8%.

For `O=C(COc1ccc2c(c1)CCC2)N1CCOCC1c1ncon1` (stereo not given), which Percent Effect is on record?
Its Percent Effect is 22.5%.

For `Cc1nn(C)c(C)c1C1CCCN1C(=O)c1cnc2n[nH]c(C)c2c1` (stereo not given), which Percent Effect is on record?
Its Percent Effect is -21.8%.

Which Percent Effect does the source give for `O=C(c1cnco1)N1CCCC(Cc2cccc3ncccc23)C1` (stereo not given) here?
Its Percent Effect is -27.4%.

For `Cc1csc(C2CCCN(C(=O)c3cnc[nH]3)C2)n1` (stereo not given), which Percent Effect is on record?
Its Percent Effect is 16.6%.

With `CC(C)CNC(=O)c1ccc2nnc(C3CCN(S(C)(=O)=O)C3)n2c1` (stereo not given) as the compound, how does the Percent Effect read?
The Percent Effect was 3.22%.

`NCc1cnn(-c2ccccc2C(=O)NCc2ccncc2)c1` was tested. Which Percent Effect did it give?
Its Percent Effect is 13.2%.

How did the Percent Effect turn out when `CNc1nc(CNC(=O)Nc2cccc(-c3nnco3)c2)cs1` was run?
The Percent Effect was -22.3%.

`O=C1COC2(CCN(Cc3ccoc3)CC2)CN1c1ccsc1` was tested. Which Percent Effect did it give?
Its Percent Effect is -18.4%.

How did the Percent Effect turn out when `Cc1ccccc1N1CC2(CCN(S(=O)(=O)C3CC3)C2)CC1=O` (stereo not given) was run?
Its Percent Effect is -4%.

How did the Percent Effect turn out when `CC(C)c1cc(NC(=O)c2ccc(NC3CC3)nc2)[nH]n1` was run?
Its Percent Effect is -52%.

For `Cc1cc(C(=O)O)cc(S(=O)(=O)Nc2ccc3c(c2)OCO3)c1C`, which Percent Effect is on record?
Its Percent Effect is -48%.

With `O=C1CN(Cc2nnc(-c3ccc(Br)o3)o2)CCN1` as the compound, how does the Percent Effect read?
Its Percent Effect is -65.1%.

For `COCCOc1ccccc1CNCc1c(C)nn(C)c1N(C)C`, which Percent Effect is on record?
The Percent Effect was 23.1%.
